According to publication PMC7819943, “Rice protein-binding microarrays: a tool to detect cis-acting elements near promoter regions in rice”:
Whole data set: some 68,000 sequences, median “fluorescence intensity (a.u.)” near 9,100, cut for the highest 2% near 16,000. The list comes from a sample in which the highest values are over-represented; it also holds similar and randomly drawn sequences.

The sequences below were run against OsWRKY34 (Oryza sativa, UniProt Q0JBA9 1-250) (assay: protein-binding microarray (RPBM); PBS, 2% BSA, 51.3 ng/ul salmon testes DNA, 50 uM zinc acetate, 200 nM TF, 25 C, 1 h; high values mean tight binding). Conditions: protein: recombinant; tags: N-terminal polyhistidine and DsRed monomer fusion (pET32a); label: CyDye5-dUTP incorporated in the synthesized complementary strand; 3' TTTTT single-stranded linker to array surface; dsDNA, one strand shown.
Procedure, shortened: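 Transcription factors were each fused at the N-terminus to a polyhistidine tag plus DsRed and expressed in E. coli BL21-CodonPlus before Ni–NTA purification. Binding to a double-stranded custom Agilent array was carried out with 200 nM protein at 25 °C for 1 h in PBS, 2% BSA, salmon testes DNA and 50 µM zinc acetate. The binding signal is per-feature fluorescence intensity, in arbitrary units, on an Axon 4000B scanner.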

OsWRKY34, sequence (Q0JBA9 entry or part of it): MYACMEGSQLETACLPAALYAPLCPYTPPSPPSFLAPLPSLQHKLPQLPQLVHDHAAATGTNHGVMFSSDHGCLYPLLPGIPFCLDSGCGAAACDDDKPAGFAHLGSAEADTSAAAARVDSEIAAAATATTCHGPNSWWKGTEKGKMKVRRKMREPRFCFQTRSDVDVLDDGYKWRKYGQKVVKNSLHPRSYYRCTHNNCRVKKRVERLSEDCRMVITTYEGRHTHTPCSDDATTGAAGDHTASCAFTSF

| Sequence | binding signal |
| --- | --- |
| CCTTTCCTAAGTCTCTGTTTTAACATCTCTATTGGGGCATCGGAGTCACCTAGTGCAG | 8940 fluorescence intensity (a.u.) |
| GACACCGTTGACTTTTTAAGTACGTGTTTGACCATTCGTCCGGAGTCACCTAGTGCAG | 43700 fluorescence intensity (a.u.) |
| GTAACCCTAATTTCAGAAACTAAACACAGTCACGTAAGAACGGAGTCACCTAGTGCAG | 65500 fluorescence intensity (a.u.) |
| TGCTTTCGTTGGGTTGGGGAAGGGGAGGCGTCGCTTGGTCCGGAGTCACCTAGTGCAG | 17100 fluorescence intensity (a.u.) |
| CATAGTCGTCTTCCTCGATCAATCCGCTCCGCTCCGTCTTCGGAGTCACCTAGTGCAG | 8440 fluorescence intensity (a.u.) |
| GCGGGCAGTGGGCGCGAGATCTCATCCGAGTGGGTGGGCGCGGAGTCACCTAGTGCAG | 8060 fluorescence intensity (a.u.) |
| AGTCAGTGACATCTATCTTTTCATCGATGTGTCTATTGCCCGGAGTCACCTAGTGCAG | 8640 fluorescence intensity (a.u.) |
| TTGGGGTTGGACCGGTTTTCATCTGTTCTTGTCCTGAGAGCGGAGTCACCTAGTGCAG | 10800 fluorescence intensity (a.u.) |
| TATAGATTTTCGTCTCCAACGCTTGACCGTCCGTTTTATTCGGAGTCACCTAGTGCAG | 12800 fluorescence intensity (a.u.) |
| ATTTTATCCAACGTTTGACCATTCGTCTTATATAAAATATCGGAGTCACCTAGTGCAG | 9960 fluorescence intensity (a.u.) |
| CACCGCCGAACGCACGATTTCTTCCCGACGCTGTCACTTGCGGAGTCACCTAGTGCAG | 8190 fluorescence intensity (a.u.) |
| TTCGAAATGTTTAACGCCGTTGACTTTTTATCATATGTTTCGGAGTCACCTAGTGCAG | 35500 fluorescence intensity (a.u.) |
| CTTTCCTTTCTTTGTTTTTTATCTTTGTTTTCTTTCTTCCCGGAGTCACCTAGTGCAG | 11800 fluorescence intensity (a.u.) |
| GGCTGCCCGCTCCTACATCCACATGCATGCTTCACACTGCCGGAGTCACCTAGTGCAG | 8330 fluorescence intensity (a.u.) |
| TGGTGGAGAAGCTAATGAAGAGGGTGTTTTGTTGACTATGCGGAGTCACCTAGTGCAG | 8500 fluorescence intensity (a.u.) |
| CCAAAAACCTCTACTCTTCCGCGTCTTGGAAAATTCTTCTCGGAGTCACCTAGTGCAG | 9300 fluorescence intensity (a.u.) |
| GATTGACTTGCCAAACATTTTACATGCGTTTATTGTACCACGGAGTCACCTAGTGCAG | 9920 fluorescence intensity (a.u.) |
| GCCTGGTTTTATAAGTTGTGGGATGGGTTATATCTAGTATCGGAGTCACCTAGTGCAG | 28800 fluorescence intensity (a.u.) |
| CCTTTTTAGTCGGACTTCTTTTTCTTTTTTACCGACTTTGCGGAGTCACCTAGTGCAG | 10300 fluorescence intensity (a.u.) |
| CGTCTTAGTTACCCTTCTACTCCTATCGCTCGATCGCCTCCGGAGTCACCTAGTGCAG | 8380 fluorescence intensity (a.u.) |
| TTTTGCTACTCCTTCGTTCTCAGTATCCAAATTTAAATTTCGGAGTCACCTAGTGCAG | 9900 fluorescence intensity (a.u.) |
| CCGTATTTTAATATATGACGTCGTTGACTTTTTAACCAACCGGAGTCACCTAGTGCAG | 27300 fluorescence intensity (a.u.) |

| Sequence | binding signal |
| --- | --- |
| TCAGTCTGTACACGCCTACACCAGAGTCCAGTGGTCCTAACGGAGTCACCTAGTGCAG | 8100 fluorescence intensity (a.u.) |
| ACTCTCTCCGTATTCGTATTTTAATGTATGACGCCGTTGACGGAGTCACCTAGTGCAG | 8550 fluorescence intensity (a.u.) |
| GGAGGGGACGACGATGGTGGGGTGGGTGGTGTCCGGGGTGCGGAGTCACCTAGTGCAG | 19100 fluorescence intensity (a.u.) |
| TGGGCTTGGTGGAGGTGGCGGGTTTGGAGGCGGAGGTGGCCGGAGTCACCTAGTGCAG | 14400 fluorescence intensity (a.u.) |
| TTGTAAGTTAGGGACCTGTTGTATCTGATTTTTTGGTTGACGGAGTCACCTAGTGCAG | 8210 fluorescence intensity (a.u.) |
| AGTAGCATTTGTTGACTTGTTGTATTCTTCTAGCCTTTTTCGGAGTCACCTAGTGCAG | 13800 fluorescence intensity (a.u.) |
| AAAAAGTCAACGGCGTCAAACATATTGAAACGGAGGGAGTCGGAGTCACCTAGTGCAG | 8240 fluorescence intensity (a.u.) |
| TGAACTCCTAATACTGTCCTACCACTTCTACATGTCTTCTCGGAGTCACCTAGTGCAG | 11300 fluorescence intensity (a.u.) |
| TTGATTTTGCTCGTGGTGTGTGTTTGTGTTTGGTATGGTTCGGAGTCACCTAGTGCAG | 18400 fluorescence intensity (a.u.) |
| GCCCTACTCTACCCCTAGCCCTCCGCGCGGCTGCCGTCGACGGAGTCACCTAGTGCAG | 8970 fluorescence intensity (a.u.) |
| ACACGATATAGTCATTGCAATTATCACGGATCCAGGTCCTCGGAGTCACCTAGTGCAG | 8560 fluorescence intensity (a.u.) |
| TCGTTTGATGCGATTTCGGCGGCGATCACCACCACCACCACGGAGTCACCTAGTGCAG | 8160 fluorescence intensity (a.u.) |
| GGTATTGTTGATACTTTCAGTTTTCGCATTTGTTCGCTTCCGGAGTCACCTAGTGCAG | 9230 fluorescence intensity (a.u.) |
| AGGTGGAGGTGGAGGTGGAGGAGGGCGGCGGGTGGCGATGCGGAGTCACCTAGTGCAG | 16500 fluorescence intensity (a.u.) |
| AACCACCCCGCGTTTCCAGTCTCCACCACATCAACTCCCCCGGAGTCACCTAGTGCAG | 10200 fluorescence intensity (a.u.) |
| GGTTGGTGGCGGTGGGCCGGTGGCGGCTCGGTGGCGGAGCCGGAGTCACCTAGTGCAG | 10200 fluorescence intensity (a.u.) |
| TGACTTTTTAGCATATGTTTGACCGTTCGTCTTATTCAAACGGAGTCACCTAGTGCAG | 13600 fluorescence intensity (a.u.) |
| CGCTTTTGCACAGTATTTTTATTTGCAGAGTTATGTTTGTCGGAGTCACCTAGTGCAG | 8090 fluorescence intensity (a.u.) |
| ACGTGTCGTTGACTTTTTATCACACGTTTAGCCATTCGTCCGGAGTCACCTAGTGCAG | 30200 fluorescence intensity (a.u.) |
| TTTGGGTTGTGCTTAGGTTTCCTTCTCGGGCTTTGTTGTACGGAGTCACCTAGTGCAG | 18700 fluorescence intensity (a.u.) |
| ACTTTTCTACACACATAAACTTCTAACTTTTTCATCACATCGGAGTCACCTAGTGCAG | 13400 fluorescence intensity (a.u.) |
